Drawing on patent US20060069055, “Delivery of polynucleotides” (published 2006), this text covers IC50 for 1 sequence.

Sequence of NF-kB p50/p50 homodimer (P19838 1-433, one chain of several): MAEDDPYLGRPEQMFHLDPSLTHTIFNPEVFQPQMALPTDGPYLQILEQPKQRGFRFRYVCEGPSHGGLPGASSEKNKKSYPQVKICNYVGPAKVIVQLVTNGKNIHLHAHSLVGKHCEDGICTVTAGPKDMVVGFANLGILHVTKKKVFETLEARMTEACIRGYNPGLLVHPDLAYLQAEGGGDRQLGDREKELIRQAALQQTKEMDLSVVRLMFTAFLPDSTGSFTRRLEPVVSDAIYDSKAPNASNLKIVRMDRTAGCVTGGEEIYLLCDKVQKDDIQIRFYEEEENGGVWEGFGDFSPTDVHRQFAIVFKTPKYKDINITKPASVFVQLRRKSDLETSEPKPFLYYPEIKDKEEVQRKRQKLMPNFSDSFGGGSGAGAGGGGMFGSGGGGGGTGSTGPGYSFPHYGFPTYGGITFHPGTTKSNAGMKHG

The test has as its target NF-kB p50/p50 homodimer (Homo sapiens, UniProt P19838 P19838:1-433). Put plainly: EMSA; Table 3 gives 92 for PO. The following applies: protein: extract; tags: nuclear extract of LPS-stimulated THP-1 cells; chain copies: 2 stated; dsDNA, one strand shown. From the text: The EMSA assay was employed to characterize oligonucleotide decoys for the NF-κB transcription factor. […] Using the above modified oligonucleotides to compete for binding for the above-mentioned NF-κB family members, it was possible to compare the binding affinity of these oligonucleotides against the high affinity radiolabeled probe and each other. This assay has also enabled the design of a decoy which selectively binds particular members of the NF-κB family. By using increasing concentrations of various oligonucleotides, it was observed that, by deleting or changing targeted residues in the binding site, it was possible to specifically decrease the binding of the decoy molecule to p50/p50 homodimers, while retaining the affinity for p65/p50 and cRel/p50 heterodimers.
The NF-κB gel shift assays (EMSA) were performed as follows. A double-stranded oligonucleotide containing a consensus NF-κB binding site (5′ […].GGC 3′) (SEQ ID NO: 26) was end-labeled with γ³²P-ATP using T4 Polynucleotide Kinase (Promega). […] The dried gels were imaged and quantitated using a Typhoon 8600 Phosphorlmager (Amersham) and ImageQuant software. […]
Background: Mobility shift assays separate free from complexed probe on a gel.
AGTTGAGGACTTTCCAGGC: the IC50 was 96 fold molar excess.
